Our source for the inhibition values is PubChem BioAssay.

Molecules are shown by their SMILES. A number with no mark means an inactive call. Rule as the data show it, unless noted: active = inhibition above about 31%; inactive = the rest.

As usually defined, the inhibition is the drop in the measured response relative to a control, in per cent.

One test in a line: yeast transport mutant growth inhibition pilot in 384-well plates, post-Golgi transport modulator project (AID 636). Conditions: absorbance 615 nm, about 18 h, active compounds read high.
In the case of `O=C(NCC(F)(F)F)Nc1cccnc1`, the inhibition is -4.19%.

As for `CC(=O)Nc1ccc(S(=O)(=O)N2CCN(c3cc(C)nc4ccccc34)CC2)cc1`, the inhibition was -5.41%.

Regarding `CCc1nnc(NC(=O)CSc2nnc(-c3ccccc3OC)n2-c2ccccc2)s1`, the inhibition was -1.73%.

With `CCOc1ccc(CCNc2nc3c(c(=O)n(C)c(=O)n3C)n2CC)cc1OCC`, the inhibition was -1.73%.

On to `Cn1c(=O)c2c(nc(NCCNC(=O)c3ccco3)n2Cc2ccccc2Cl)n(C)c1=O`, for which the inhibition was -7.57%.

In the case of `Cc1ccc2cc(C(c3nnnn3C3CCCC3)N3CCN(c4ccc(F)cc4)CC3)c(=O)[nH]c2c1` (stereo not drawn), the inhibition was -5.6%.

Turning to `Cc1ccc(OCC2Cn3c(nc4c3c(=O)n(C)c(=O)n4C)O2)cc1` (stereo not drawn), the inhibition is -8.36%.

On to `Cc1c(C(=O)N2CCN(c3ccccc3)CC2)sc2ncnc(N3CCN(c4ccccc4)CC3)c12`, for which the inhibition was 0.13%.

Regarding `COc1cccc(-c2nnc(SCC(N)=O)n2-c2ccc(Cl)cc2)c1`, the inhibition is 0%.

For the compound `CC1=C(C(=O)N2CCOCC2)C(c2ccccc2F)C2=C(CCCC2=O)N1` (stereo not drawn), the inhibition was -2.88%.

Consider `C/C=C(\C)c1nnc(NC(=O)OCC)s1`, for which the inhibition was -2.84%.

On to `C[C@H](CCC(=O)O)[C@H]1CC[C@H]2[C@@H]3C(=O)C[C@@H]4CC(=O)CC[C@]4(C)[C@H]3CC(=O)[C@]12C`, for which the inhibition was 0.65%.

As to `Cc1ccc2c(c1)nnn2C1CCN(C(=O)NC23CC4CC(CC(C4)C2)C3)CC1`, the inhibition was -8.08%.

In the case of `CN(C)C(CNC(=O)Nc1cccc(Cl)c1)c1cccnc1` (stereo not drawn), the inhibition was -3.42%.

Regarding `FC(F)Oc1cccc2cccnc12`, the inhibition is -3.33%.

As for `CCOc1cc(C(=O)Nc2c3c(nn2C(C)(C)C)CS(=O)C3)cc(OCC)c1OCC` (stereo not drawn), the inhibition was -1.04%.

As to `CC(=O)Nc1ccc(N=Cc2nc(-c3ccc(C)cc3)oc2O)cc1`, the inhibition is 0%.

Regarding `N#CC1=C(N)N2C(=C(C#N)C13CCCCC3)SC1CCCCC12O` (stereo not drawn), the inhibition is -3.01%.

For the compound `O=S(=O)(c1ccc(Br)s1)N1CCN(c2ccccc2)CC1`, the inhibition is -3.78%.

Turning to `c1coc(-c2nnc(-c3cccs3)o2)c1`, the inhibition is -5.33%.

Turning to `CN1[C@@H]2CC(OC(=O)[C@H](CO)c3ccccc3)C[C@H]1[C@@H]1O[C@@H]12` (stereo partly drawn), the inhibition was -2.08%.

As to `CCCN1CCN(C(=O)Cn2cccc2C(=O)c2ccccc2)CC1`, the inhibition is -2.27%.

With `CC(CCc1ccccc1)NCC(O)c1ccc(O)c(C(N)=O)c1` (stereo not drawn), the inhibition is 1.17%.

For `Cc1nc2c(-c3ccccc3)c(C)[nH]n2c(=O)c1Cl`, the inhibition was -0.55%.

Take `CCCC(=O)n1nc(-c2ccc(OC)cc2)nc1N`: the inhibition was -1.56%.

Regarding `O=C(C1CCN(C2CC(=O)N(c3ccc(F)cc3)C2=O)CC1)N1CCOCC1` (stereo not drawn), the inhibition is -1.43%.

With `O=C(NCc1cccs1)C1CC(=O)N(C2CCCC2)C1` (stereo not drawn), the inhibition was 2.6%.

As for `CCC(C)NCC(O)COCc1ccc(Cl)cc1` (stereo not drawn), the inhibition is 0.52%.

For the compound `CSc1c(CC(=O)NCCO)n(C)c2ccccc12`, the inhibition was -4.13%.

Take `O=C(O)c1ccc(COc2c(F)c(F)c(F)c(F)c2F)o1`: the inhibition is 0.14%.

In the case of `CSc1ncc(Cl)c(C(=O)Nc2ccc(S(=O)(=O)N3CCOCC3)cc2)n1`, the inhibition is -7.67%.

Turning to `S=C(c1ccc(N2CCOCC2)cc1)N1CCCCC1`, the inhibition is -5.48%.

`CCOC(=O)C1CCN(c2cc(C)nc3cc(-c4cccc(F)c4)nn23)CC1`: the inhibition is -3.78%.

Consider `O=S(=O)(Nc1nc2ccccc2nc1NCc1ccco1)c1cccs1`, for which the inhibition is -5.68%.

Regarding `OC(CCCN1CCC(O)(c2ccc(Cl)cc2)CC1)c1ccc(F)cc1` (stereo not drawn), the inhibition is 2.47%.

For the compound `C=CCN1C(=O)C2(/C(=C(\O)c3ccc4c(c3)OCCO4)C(=O)C(=O)N2CCCOC)c2ccccc21` (stereo not drawn), the inhibition is -8.36%.

Regarding `Cc1ccc2c(c1)N(CC(=O)N1CCCCC1c1cccnc1)C(=O)CO2` (stereo not drawn), the inhibition was -2.84%.

With `O=C(CSc1n[nH]c(=O)[nH]c1=O)c1ccccc1`, the inhibition is -2.4%.

On to `O=[N+]([O-])c1cccc2cn[nH]c12`, for which the inhibition is -0.91%.

The nature of another test: growth suppression of yeast trafficking mutant, preliminary HTS, modulators of trafficking downstream of Golgi apparatus project, 1536-format plate, OD 615 nm (AID 637; in the data active = inhibition above about 30%). The conditions noted are these: yeast transport mutant growth, absorbance 615 nm, 18 h; active compounds read high.
Regarding `O=C(NCC(F)(F)F)Nc1cccnc1`, the inhibition is -4%.

`CC(=O)Nc1ccc(S(=O)(=O)N2CCN(c3cc(C)nc4ccccc34)CC2)cc1`: the inhibition was -3.09%.

In the case of `CCc1nnc(NC(=O)CSc2nnc(-c3ccccc3OC)n2-c2ccccc2)s1`, the inhibition was -1.45%.

With `CCOc1ccc(CCNc2nc3c(c(=O)n(C)c(=O)n3C)n2CC)cc1OCC`, the inhibition is 3.27%.

On to `Cn1c(=O)c2c(nc(NCCNC(=O)c3ccco3)n2Cc2ccccc2Cl)n(C)c1=O`, for which the inhibition is -4.36%.

For the compound `Cc1ccc2cc(C(c3nnnn3C3CCCC3)N3CCN(c4ccc(F)cc4)CC3)c(=O)[nH]c2c1` (stereo not drawn), the inhibition was 1.27%.

Regarding `Cc1ccc(OCC2Cn3c(nc4c3c(=O)n(C)c(=O)n4C)O2)cc1` (stereo not drawn), the inhibition is 2.91%.

For the compound `Cc1c(C(=O)N2CCN(c3ccccc3)CC2)sc2ncnc(N3CCN(c4ccccc4)CC3)c12`, the inhibition was -4.59%.

Turning to `COc1cccc(-c2nnc(SCC(N)=O)n2-c2ccc(Cl)cc2)c1`, the inhibition was -4.19%.

On to `CC1=C(C(=O)N2CCOCC2)C(c2ccccc2F)C2=C(CCCC2=O)N1` (stereo not drawn), for which the inhibition is 0.91%.

As for `C/C=C(\C)c1nnc(NC(=O)OCC)s1`, the inhibition is -0.91%.

`C[C@H](CCC(=O)O)[C@H]1CC[C@H]2[C@@H]3C(=O)C[C@@H]4CC(=O)CC[C@]4(C)[C@H]3CC(=O)[C@]12C`: the inhibition was -0.83%.

As for `Cc1ccc2c(c1)nnn2C1CCN(C(=O)NC23CC4CC(CC(C4)C2)C3)CC1`, the inhibition was 0.16%.

For the compound `CN(C)C(CNC(=O)Nc1cccc(Cl)c1)c1cccnc1` (stereo not drawn), the inhibition was 2.18%.

For the compound `FC(F)Oc1cccc2cccnc12`, the inhibition is -0.55%.

Regarding `CCOc1cc(C(=O)Nc2c3c(nn2C(C)(C)C)CS(=O)C3)cc(OCC)c1OCC` (stereo not drawn), the inhibition is -7.54%.

For `CC(=O)Nc1ccc(N=Cc2nc(-c3ccc(C)cc3)oc2O)cc1`, the inhibition is -1.8%.

As to `N#CC1=C(N)N2C(=C(C#N)C13CCCCC3)SC1CCCCC12O` (stereo not drawn), the inhibition is 8.91%.

As for `O=S(=O)(c1ccc(Br)s1)N1CCN(c2ccccc2)CC1`, the inhibition is -3.27%.

For the compound `c1coc(-c2nnc(-c3cccs3)o2)c1`, the inhibition is 0%.

`CN1[C@@H]2CC(OC(=O)[C@H](CO)c3ccccc3)C[C@H]1[C@@H]1O[C@@H]12` (stereo partly drawn): the inhibition is -2.83%.

Regarding `CCCN1CCN(C(=O)Cn2cccc2C(=O)c2ccccc2)CC1`, the inhibition was 1.27%.

`CC(CCc1ccccc1)NCC(O)c1ccc(O)c(C(N)=O)c1` (stereo not drawn): the inhibition was -3.17%.

In the case of `Cc1nc2c(-c3ccccc3)c(C)[nH]n2c(=O)c1Cl`, the inhibition was 11.8%.

For `CCCC(=O)n1nc(-c2ccc(OC)cc2)nc1N`, the inhibition is 5.74%.

As for `O=C(C1CCN(C2CC(=O)N(c3ccc(F)cc3)C2=O)CC1)N1CCOCC1` (stereo not drawn), the inhibition is 4.43%.

As to `O=C(NCc1cccs1)C1CC(=O)N(C2CCCC2)C1` (stereo not drawn), the inhibition is 8.03%.

Consider `CCC(C)NCC(O)COCc1ccc(Cl)cc1` (stereo not drawn), for which the inhibition was -4.59%.

As for `CSc1c(CC(=O)NCCO)n(C)c2ccccc12`, the inhibition was 0.91%.

With `O=C(O)c1ccc(COc2c(F)c(F)c(F)c(F)c2F)o1`, the inhibition was 19.4%.

In the case of `CSc1ncc(Cl)c(C(=O)Nc2ccc(S(=O)(=O)N3CCOCC3)cc2)n1`, the inhibition is 0.36%.

As to `S=C(c1ccc(N2CCOCC2)cc1)N1CCCCC1`, the inhibition is -8.87%.

Take `CCOC(=O)C1CCN(c2cc(C)nc3cc(-c4cccc(F)c4)nn23)CC1`: the inhibition is -6.91%.

Regarding `O=S(=O)(Nc1nc2ccccc2nc1NCc1ccco1)c1cccs1`, the inhibition is 0.73%.

As to `OC(CCCN1CCC(O)(c2ccc(Cl)cc2)CC1)c1ccc(F)cc1` (stereo not drawn), the inhibition is 4.5%.

Consider `C=CCN1C(=O)C2(/C(=C(\O)c3ccc4c(c3)OCCO4)C(=O)C(=O)N2CCCOC)c2ccccc21` (stereo not drawn), for which the inhibition is 0.48%.

As to `Cc1ccc2c(c1)N(CC(=O)N1CCCCC1c1cccnc1)C(=O)CO2` (stereo not drawn), the inhibition is -5.82%.

For the compound `O=C(CSc1n[nH]c(=O)[nH]c1=O)c1ccccc1`, the inhibition is -3.82%.

Take `O=[N+]([O-])c1cccc2cn[nH]c12`: the inhibition was 1.17%.
